# Laboratory results taken from PubChem BioAssay (NCI).
# Compounds without any hit were thinned out: in the full panel of roughly 83,000, 20% have a hit.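 Interpretation: 100, growth as untreated; towards 0, rising growth inhibition; 0, no net growth; 0 to -100, cell death. Compounds scoring below 10 were considered active.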 Active and inactive are the calls of the source.
# Test system: U251 CNS
# Test: NCI-60 one-dose screen, 48 h (100 = growth as untreated, 0 = no growth, -100 = all killed)
# Details: 10 µM unless noted
row,Structure (SMILES),growth
1,CCOC(=O)c1c(-c2ccccc2)n2c(=O)cc(C)c3c(O)c(O)cc1c32,48.8% (inactive)
2,CCOC(=O)c1n[nH]n2c1nc(=O)c1cnn(C)c12,100% (inactive)
3,COc1cccc(/C=C/C(=O)c2cc3c(N)c(C(=O)Nc4cccc(Cl)c4C)sc3nc2C)c1,-78.4% (active)
4,COc1ccc2cc(-c3ccc(-c4ccc(C(=N)N)s4)s3)ccc2c1,-85.9% (active)
5,O=C1NC(=C(Cl)Cl)/C(=N/S(=O)(=O)NCCc2c[nH]c3ccccc23)N1,33.8% (inactive)
6,CC[C@]12C=CCN3CC[C@@]4(c5ccc(OC)cc5N(C)[C@H]4[C@@](O)(C(=O)OC)[C@@H]1OC(=O)CCCN1CCOCC1)[C@@H]32,101% (inactive)
7,Nc1ccc([N+](=O)[O-])cc1N=C/C=C/c1ccccc1,56.9% (inactive)
8,Cc1nc2sc(C(=O)Nc3ccc(Cl)cc3)c(N)c2cc1C(O)c1ccccc1 (centres undefined),32.8% (inactive)
9,S=c1[nH]c2cc(Cl)ccc2o1,104% (inactive)
10,CN(C)c1ccc(/C=C2/C=C(c3ccccc3)OC2=O)cc1,108% (inactive)
11,COc1ccc(-c2ccc(=O)oc2C#Cc2cc(OC)c(OC)c(OC)c2)cc1O,13.6% (inactive)
12,C#Cc1cccc(Nc2nc3ccc([N+](=O)[O-])cc3nc2Nc2cccc(C#C)c2)c1,-91.1% (active)
13,CC(C(=O)O)n1c(O)c(C=Nc2cccnc2)sc1=S (centres undefined),86.3% (inactive)
14,O=C(/C=C/c1ccc(Br)cc1)c1ccc(-n2cc(CN3CCN(c4cc5c(cc4F)c(=O)c(C(=O)O)cn5C4CC4)CC3)nn2)cc1,71.2% (inactive)
